Counter-ions that a name gives are not always drawn. A number with no mark means an inactive call.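 The calls were made as follows: active = AUC significantly below DMSO controls by Student t-fit with adjusted P under 0.01; inactive = not significantly reduced.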

For the assay, the system named is Haemophilus parainfluenzae. Nature of the assay: growth AUC normalised to DMSO control (fraction of control); higher = less growth inhibition, active = hit call of the paper. The settings on record: 20 µM. The essentials: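 For the AUC endpoint, growth curves were integrated by the trapezoidal rule up to the exponential-to-stationary transition and normalised to DMSO controls on the same plate. The curves came from OD578 readings taken hourly for 24 h, in three biological replicates. Pathogens had been passaged anaerobically twice and inoculated at an OD578 of 0.01 into pre-reduced mGAM plates carrying 20 μM compound and 1% DMSO, sealed with breathable membranes. Medium for Haemophilus parainfluenzae also contained hemin and NAD.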
Take `CC(C(=O)O)c1ccc(C(=O)c2ccccc2)s1` (stereo not given) [Tiaprofenic acid]: the “growth AUC normalised to DMSO control” value is 1.

As for `O=C(O)COC(=O)Cc1ccccc1Nc1c(Cl)cccc1Cl` [Aceclofenac], the “growth AUC normalised to DMSO control” value is 1.01.

Regarding `CCN(CC)CCOC(=O)C(Cc1cccc2ccccc12)CC1CCCO1` (stereo not given) [Nafronyl oxalate], the “growth AUC normalised to DMSO control” value was 1.28.

With `CCOC(=O)[C@H](CCc1ccccc1)N[C@@H](C)C(=O)N1[C@H](C(=O)O)C[C@@H]2CCC[C@@H]21` [Ramipril], the “growth AUC normalised to DMSO control” value is 1.02.

In the case of `Cc1ccc(NC(=O)c2ccc(CN3CCN(C)CC3)cc2)cc1Nc1nccc(-c2cccnc2)n1` [Imatinib], the “growth AUC normalised to DMSO control” value was 1.09.

Consider `CCOc1ccccc1OC(c1ccccc1)C1CNCCO1` (stereo not given) [Reboxetine mesylate], for which the “growth AUC normalised to DMSO control” value was 1.01.

As for `Nc1ccccc1S(N)(=O)=O` [o-Sulfanilamide], the “growth AUC normalised to DMSO control” value was 0.898.

`NCc1ccc(S(N)(=O)=O)cc1` [Mafenide hydrochloride]: the “growth AUC normalised to DMSO control” value was 1.

For `C[C@H](CS)C(=O)N1CCC[C@H]1C(=O)O` [Captopril], the “growth AUC normalised to DMSO control” value is 1.05.

As to `O=C1c2ccccc2S(=O)(=O)N1CCCCN1CCN(c2ncccn2)CC1` [Ipsapirone], the “growth AUC normalised to DMSO control” value is 0.979.

Consider `C[C@]12CC[C@@H]3c4ccc(O)cc4C[C@@H](CCCCCCCCC[S+]([O-])CCCC(F)(F)C(F)(F)F)[C@H]3[C@@H]1CC[C@@H]2O` (stereo not given in full) [Fulvestrant], for which the “growth AUC normalised to DMSO control” value is 1.32.

Regarding `COc1cccc2c1C(=O)c1c(O)c3c(c(O)c1C2=O)C[C@@](O)(C(C)=O)C[C@@H]3O[C@H]1C[C@H](N)[C@H](O)[C@H](C)O1` [Daunorubicin hydrochloride], the “growth AUC normalised to DMSO control” value is 0.997.

For the compound `Cc1cc(NC(=O)C2=C(O)c3ccccc3S(=O)(=O)N2C)no1` [Isoxicam], the “growth AUC normalised to DMSO control” value was 0.991.

Regarding `CCOC(=O)[N-]c1c[n+](N2CCOCC2)no1` [Molsidomine], the “growth AUC normalised to DMSO control” value is 1.03.

On to `Cc1cc(C(C)(C)C)cc(C)c1CC1=NCCN1` [Xylometazoline hydrochloride], for which the “growth AUC normalised to DMSO control” value was 0.996.

Consider `CC[C@H]1OC(=O)[C@H](C)[C@@H](O[C@H]2C[C@@](C)(OC)[C@@H](O)[C@H](C)O2)[C@H](C)[C@@H](O[C@@H]2O[C@H](C)C[C@H](N(C)C)[C@H]2O)[C@](C)(O)C[C@@H](C)[C@@H]2N[C@@H](COCCOC)O[C@H]([C@H]2C)[C@]1(C)O` [Dirithromycin], for which the “growth AUC normalised to DMSO control” value was 0.0968 (active).

Turning to `Nc1ccc(S(=O)(=O)c2ccc(N)cc2)cc1` [Dapsone], the “growth AUC normalised to DMSO control” value was 1.

For `CCn1cc(C(=O)O)c(=O)c2cc(F)c(N3CCNCC3)cc21` [Norfloxacin], the “growth AUC normalised to DMSO control” value is 0.0519 (active).

Consider `C[C@]12C=CC(=O)C=C1CC[C@@H]1[C@@H]2[C@@H](O)C[C@@]2(C)[C@H]1CC[C@]2(O)C(=O)CO` [Prednisolone], for which the “growth AUC normalised to DMSO control” value is 0.935.

Turning to `OCCN(CCO)c1nc(N2CCCCC2)c2nc(N(CCO)CCO)nc(N3CCCCC3)c2n1` [Dipyridamole], the “growth AUC normalised to DMSO control” value was 0.993.

For the compound `Cc1ccc(/C(=C\CN2CCCC2)c2ccccn2)cc1` [Triprolidine hydrochloride], the “growth AUC normalised to DMSO control” value was 0.961.

With `c1coc(CNc2ncnc3[nH]cnc23)c1` [Kinetin], the “growth AUC normalised to DMSO control” value is 1.01.

With `Nc1ccc(/N=N/c2ccccc2)c(N)n1` [Phenazopyridine hydrochloride], the “growth AUC normalised to DMSO control” value was 0.922.

On to `CN(C)CCC(c1ccccc1)c1ccccn1` (stereo not given) [Pheniramine maleate], for which the “growth AUC normalised to DMSO control” value was 0.999.

As to `CC(=O)c1ccc2c(c1)N(CCCN(C)C)c1ccccc1S2` [Acetopromazine maleate salt], the “growth AUC normalised to DMSO control” value is 0.95.

With `CCC(=O)[C@@]1(C)[C@H](C)C[C@H]2[C@@H]3CCC4=CC(=O)C=C[C@]4(C)[C@H]3[C@@H](O)C[C@@]21C` [Rimexolone], the “growth AUC normalised to DMSO control” value was 0.998.

On to `C[N+](C)(C)CCCCCC[N+](C)(C)C` [Hexamethonium dibromide dihydrate], for which the “growth AUC normalised to DMSO control” value was 0.852.

For the compound `Cc1c(OCC(F)(F)F)ccnc1C[S+]([O-])c1nc2ccccc2[nH]1` (stereo not given) [Lansoprazole], the “growth AUC normalised to DMSO control” value is 0.873.

For `O=C(OCC(O)CO)c1ccccc1Nc1ccnc2cc(Cl)ccc12` (stereo not given) [Glafenine hydrochloride], the “growth AUC normalised to DMSO control” value is 0.978.

On to `O=C(O)c1cn(C2CC2)c2cc(N3CCNCC3)c(F)cc2c1=O` [Ciprofloxacin hydrochloride monohydrate], for which the “growth AUC normalised to DMSO control” value is 0.0495 (active).
